# Measurements published in PubChem BioAssay.
# The source made the active and inactive calls. No rule for the calls is given here.
# Target: Pantothenate synthetase (Mycobacterium tuberculosis (strain ATCC 25618 / H37Rv)) (UniProt P9WIL5)
# Assay: Recombinant Mtb pantothenate synthetase (PanC) inhibitors, coupled enzyme, confirmatory (AID 375);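 also: 0% = full reaction with vehicle and 100% = no enzyme background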
# Conditions: coupled enzyme assay; at 10 µM, stronger effect = higher value
# Pantothenate synthetase (Mycobacterium tuberculosis (strain ATCC 25618 / H37Rv)), sequence (P9WIL5 whole entry, looked up): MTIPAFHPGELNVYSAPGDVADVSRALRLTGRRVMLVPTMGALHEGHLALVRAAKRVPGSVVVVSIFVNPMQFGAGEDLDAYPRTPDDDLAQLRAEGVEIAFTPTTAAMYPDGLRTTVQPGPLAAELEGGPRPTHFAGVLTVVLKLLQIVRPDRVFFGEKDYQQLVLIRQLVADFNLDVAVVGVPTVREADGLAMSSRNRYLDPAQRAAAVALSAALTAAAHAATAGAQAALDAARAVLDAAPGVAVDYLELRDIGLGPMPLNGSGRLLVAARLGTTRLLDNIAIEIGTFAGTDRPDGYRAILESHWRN
row,SMILES,inhibition
1,N#CC1=C(N)N(c2ccccc2)C2=C(C(=O)CCC2)C1c1cccs1 (stereo unspecified),0% (inactive)
2,CNC(=O)c1ccccc1NC(=O)c1c(O)c2c([nH]c1=O)CCCC2,7% (inactive)
3,CC1=C(C(=O)OC2CCCC2)C(c2ccc(C)o2)C2=C(CC(c3cccs3)CC2=O)N1 (stereo unspecified),0% (inactive)
4,O=C(O)c1ccc(-n2nnnc2Oc2ccccc2C(=O)N2CCOCC2)cc1,4% (inactive)
5,Cc1csc(NC(=O)Nc2cccc(Cl)c2)n1,0% (inactive)
6,Nc1nc(N2CCCCC2)nc(N(c2ccccc2)c2ccccc2)n1,3% (inactive)
7,CCn1c(=N)n(CC(O)c2ccco2)c2ccccc21 (stereo unspecified),0% (inactive)
8,CCOC(=O)c1c(NC(=O)OC)sc2c1CCC2,0% (inactive)
9,CCCN(C(=O)CSc1nnc(-c2ccoc2C)n1N)C1CCS(=O)(=O)C1 (stereo unspecified),0% (inactive)
10,O=C(Cn1[nH]c(=O)c2ccccc2c1=O)OCC(=O)N1CCCc2ccccc21,5% (inactive)
11,Cc1cc(C)c(-c2cc(C(=O)Nc3c(C)n(C)n(-c4ccccc4)c3=O)[nH]n2)c(O)c1,0% (inactive)
12,Clc1cc2c(c(Cn3cnc4ccccc43)c1)OCOC2,0% (inactive)
13,CSc1nc2ccc(Nc3nc(N4CCOCC4)nc(N4CCOCC4)n3)cc2s1,2% (inactive)
14,CN(c1ccccc1)S(=O)(=O)c1cc(C(=O)N2CCN(c3ccccn3)CC2)ccc1Cl,0% (inactive)
15,COc1ccc(S(=O)(=O)N2CCCC2C(=O)Nc2ccc(C)cc2)cc1 (stereo unspecified),0% (inactive)
16,Cc1cc(C)c2c(=O)n(CC(=O)NCCCN3CCN(c4ccccc4F)CC3)sc2n1,0% (inactive)
